# PubChem BioAssay AID504834 (National Center for Advancing Translational Sciences (NCATS), 2011)
# About 22,000 (6.9%) of roughly 320,000 compounds were called active. Not shown: some 27% with an inconclusive outcome. The entries come from a sample that favours actives as a whole. Unmarked numbers belong to inactive results. Calls follow the shape of the dose curve; as a rule, active = well fitted inhibition curve with a large enough effect; inconclusive = small, poorly fitted or top-dose-only effect, or another doubt; inactive = no such curve, though single readings can be large or run the other way.
# Experiment: Primary qHTS for delayed death inhibitors of the malarial parasite plastid, 96 hour incubation
# Conditions: P. falciparum luciferase reporter growth; series mostly up to 28.7 µM; activity change, negative = inhibition: at the top concentration
# In short: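 Compounds incubated with erythrocytes infected by luciferase-expressing P. falciparum (2% hematocrit, 0.05% parasitemia final) for 96 hours, 37 C in 5% CO2. Growth inhibition scored as decreased luciferase luminescence.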
# % is scaled to controls: 0 for no effect and ±100 for the full control effect; potency is read from the fitted curve at half-maximal effect.
Compound,"activity change, negative = inhibition",Potency
C=CCn1c(=NC(=O)c2cccs2)sc2cc(NC(C)=O)ccc21,110%,
CC(Cc1ccccc1)NCCC(c1ccccc1)c1ccccc1 (stereo unspecified),,14.7 µM (active)
O=C(Cn1nnc2ccccc2c1=O)NCc1ccc(Cl)cc1,81.2%,
CCn1c(=S)sc2c(=O)n(CC(=O)Nc3ccc(OC)cc3)c(C)nc21,40.3%,
O=C(Nc1ccn(Cc2ccc(F)cc2)n1)c1ccncc1,,9.28 µM (active)
Cc1ccc(CN2CC(C(=O)NNC(=O)Cn3ccc(C(F)(F)F)n3)CC2=O)cc1 (stereo unspecified),-27.3%,
COc1ccccc1C(=O)NC(CCSC)C(=O)NNC(=O)c1ccccc1C (stereo unspecified),8.05%,
CCCCCCn1c(CN2CCCC(C)C2)nc2c1c(=O)n(C)c(=O)n2C (stereo unspecified),-3.53%,
Cc1nn(Cc2ccccc2)c(C)c1C(=O)N1CCN(CC(=O)Nc2ccccc2Cl)CC1,,13.1 µM (active)
COc1ccc2oc(=O)cc(-c3cc4ccccc4o3)c2c1,19.1%,
COC(=O)c1ccc(COC(=O)CNC(=O)c2cccc(OC)c2)o1,5.51%,
CCOc1cc2[nH]c(=S)n(Cc3ccc(C(=O)N4CCN(C)CC4)cc3)c(=O)c2cc1OCC,-8.43%,
CC(=O)c1ccc(S(=O)(=O)N2CCN(C(=O)/C=C/c3ccc4ccccc4n3)CC2)cc1,,5.22 µM (active)
Cc1nc2ccc(C(=O)N3CCN(c4ccccc4)CC3)cc2s1,-6.37%,
Cc1nccn1CCCNC(=O)CC1C(=O)NCCN1Cc1ccc(Cl)c(F)c1 (stereo unspecified),2.21%,
O=C(NCCS(=O)(=O)N1CCN(c2ccccc2)CC1)c1ccco1,10.3%,
Cc1cccc(-c2nc(Nc3ccc(O)cc3)c3ccccc3n2)c1,0%,
COc1ccccc1OCC(=O)Nc1ccccc1C(=O)NC1CC1,45.6%,
C/C=C(\C)C(=O)N1CC2(CC(c3cccc(NC(=O)CCCCC)c3)=NO2)C[C@@H]1C(N)=O (stereo partly specified),23.1%,
Cc1cc2ncn(CCCCOc3ccccc3)c2cc1C,,14.7 µM (active)
CC1(C)CC(=O)C(CC(=O)N2CCC(Cc3ccccc3)CC2)C(=O)C1,7.2%,
CCOc1ccccc1C1CC(c2ccc(Cl)cc2)Nc2nc(N)nn21 (stereo unspecified),,10.4 µM (active)
COC(c1ccccc1)(c1ccccc1)C(Oc1nc(C)cc(C)n1)C(=O)O (stereo unspecified),-23.8%,
O=C(NCc1ccco1)C1CCCN(S(=O)(=O)c2ccccc2)C1 (stereo unspecified),-64.2%,
Cc1ccc(C(=O)N/C(=C\c2ccco2)C(=O)NC2CCS(=O)(=O)C2)cc1 (stereo unspecified),38.1%,
O=C(O)C1CCCN1C1=NS(=O)(=O)c2ccccc21 (stereo unspecified),31.3%,

Compound,"activity change, negative = inhibition",Potency
CCN(CC(=O)Nc1ccccc1C(=O)NC1CC1)Cc1cccs1,11.3%,
CC(=O)c1nc2ccccc2n1Cc1ccccc1,10.7%,
COc1ccc(NC(=S)N2CCc3cc(OC)c(OC)cc3C2)cc1,6.7%,
O=c1[nH]n(-c2cccc(Cl)c2)c2ncccc12,40.9%,
COc1nc(N(C)C)nc(N2CC(=O)N(CCNS(=O)(=O)c3ccc(C)cc3)C2=N)n1,,2.33 µM (active)
CC(=O)c1cccc(NC(=O)C2CCCN(S(=O)(=O)c3cccc4nonc34)C2)c1 (stereo unspecified),5.63%,
COC(=O)[C@H](Cc1ccccc1)NC(=O)Nc1ccc(OC)cc1,26.2%,
Cn1c(NC(=O)c2ccccc2)nc2ccccc21,-49.6%,
CCc1ccnc(NC(=O)Nc2ccc(OCc3ccccc3)cc2)c1,-0.526%,
O=C(Nc1ccccc1Cl)Nc1cccc2cccnc12,3.34%,
CN(CC(=O)Nc1ccccc1Cl)C(=O)c1ccccc1SCC(=O)N1CCCC1,-6.58%,
Cc1ccc(NS(=O)(=O)c2ccc3c(c2)NC(=O)CO3)cc1,42.8%,
COc1ccc(OC)c(C2C3=C(N=c4s/c(=C\c5cccc(O)c5)c(=O)n42)c2ccccc2CC3)c1 (stereo unspecified),,2.08 µM (active)
O=C(CC(=O)N/N=C\c1ccc(F)cc1)NCCc1ccccc1,2.04%,
O=C(NC(=S)Nc1ccc(S(=O)(=O)Nc2ncccn2)cc1)c1cccc(Br)c1,-13.4%,
CC(=O)Nc1c2c(nn1-c1ccc(C)cc1C)CS(=O)C2 (stereo unspecified),-3.12%,
C/C(=N\NC(=S)NC1CCCCC1)c1ccc(C)o1,,4.65 µM (active)
FC(F)(F)Oc1ccc(-c2cn3cccnc3n2)cc1,155%,
Cc1ccc(-c2noc(C3CCCN(C(=O)c4cccc(Cl)c4)C3)n2)o1 (stereo unspecified),-0.0475%,
O=C(NCc1ccc(Cl)cc1)NCc1ccc(Cl)cc1,0.842%,
CC(=O)OC(C(=O)NCCc1ccccc1)c1cccnc1 (stereo unspecified),20.2%,
O=S(=O)(NCCc1ccc(F)cc1)c1cccc2cccnc12,-11.3%,
CC1COc2ccccc2N1C(=O)c1ccc(F)cc1 (stereo unspecified),3.37%,
Cc1ccc(C(CC(=O)O)NC(=O)c2ccc(S(=O)(=O)N3CCCC3)cc2)cc1 (stereo unspecified),22.2%,
CC(C)C[C@H](NC(=O)N1CCn2c1nc1ccccc12)C(=O)NC1CC1,12.5%,
